{"source": "the OligoGym collection", "data": [{"molecular_target": "MIS12", "test": "pooled miR-30 sensor sort-seq; sequence = guide strand", "details": "shRNA", "values": [{"sequence": "TTGAAATGCAATGTAGATCCGA", "sensor-assay potency score (higher = more potent)": 0.852}, {"sequence": "TAGATCCGAAGCATGCACGTTT", "sensor-assay potency score (higher = more potent)": 0.233}, {"sequence": "TATGATTCTACTTTTTGACAGG", "sensor-assay potency score (higher = more potent)": -0.668}, {"sequence": "TTGGTTTGAACAGTCACTGGTA", "sensor-assay potency score (higher = more potent)": 0.981}, {"sequence": "TCTCCTTACATTTATCTTCAGG", "sensor-assay potency score (higher = more potent)": -1.19}, {"sequence": "TTAGTACATAATTCAGTCTTGT", "sensor-assay potency score (higher = more potent)": -0.329}, {"sequence": "TTTTTTGCTCTTCTAATTCTGC", "sensor-assay potency score (higher = more potent)": -0.78}, {"sequence": "TGAAATGCAATGTAGATCCGAA", "sensor-assay potency score (higher = more potent)": 0.0164}]}, {"molecular_target": "MKNK2", "test": "pooled miR-30 sensor sort-seq; sequence = guide strand", "details": "shRNA", "values": [{"sequence": "TAGATGCTAGCCTCCTCGCTGA", "sensor-assay potency score (higher = more potent)": -0.602}, {"sequence": "TTGATGCAGGTCTGCACTCGGG", "sensor-assay potency score (higher = more potent)": -1.43}, {"sequence": "TAGGACGTTCCTGTGTCCCTGG", "sensor-assay potency score (higher = more potent)": 0.366}, {"sequence": "TCAAACAGCATGTTCTGGCAGG", "sensor-assay potency score (higher = more potent)": -0.787}, {"sequence": "ATCAGCTCTAGGACGTTCCTGT", "sensor-assay potency score (higher = more potent)": -0.0446}, {"sequence": "TTGTCGGGGAACTCGTACTTGC", "sensor-assay potency score (higher = more potent)": -1.05}, {"sequence": "TCCAGCTCGTTGAAGTGCCGGC", "sensor-assay potency score (higher = more potent)": -1.11}, {"sequence": "TTATGCAGAAAGTCCAAGGCGC", "sensor-assay potency score (higher = more potent)": -0.181}, {"sequence": "TTGAGTTTGATGCCGCTGCCCA", "sensor-assay potency score (higher = more potent)": -0.98}, {"sequence": "TGATGCAGGTCTGCACTCGGGC", "sensor-assay potency score (higher = more potent)": -1.01}, {"sequence": "TTCCTCTGCAGGACCATGGGAG", "sensor-assay potency score (higher = more potent)": -0.448}, {"sequence": "TTTGTTATGCAGAAAGTCCAAG", "sensor-assay potency score (higher = more potent)": -0.811}]}, {"molecular_target": "MLL", "test": "pooled miR-30 sensor sort-seq; sequence = guide strand", "details": "shRNA", "values": [{"sequence": "TCGGTGTAGACTCTAATCGGGC", "sensor-assay potency score (higher = more potent)": -1.36}, {"sequence": "TTACTCTTCTCAATCTTGCAGA", "sensor-assay potency score (higher = more potent)": 0.352}, {"sequence": "TTGTTTAAGACTCTTACTCTTC", "sensor-assay potency score (higher = more potent)": -0.426}, {"sequence": "TTCTGTTGTAGGCAGCTGCTGA", "sensor-assay potency score (higher = more potent)": -0.148}, {"sequence": "TTAAAGTCCACTCTGATCCTGT", "sensor-assay potency score (higher = more potent)": 0.574}, {"sequence": "TTTGCTTAGAACTATTGCCATT", "sensor-assay potency score (higher = more potent)": -1.46}, {"sequence": "TTTTCGTCGTTCTAGATCCAAA", "sensor-assay potency score (higher = more potent)": -1.11}, {"sequence": "TAAGACATGATCAACTACTTTG", "sensor-assay potency score (higher = more potent)": -0.602}, {"sequence": "TATCTCTGGAACTAGATCCCAT", "sensor-assay potency score (higher = more potent)": 0.126}, {"sequence": "TTCTGCTTCACAATCCTCCTTA", "sensor-assay potency score (higher = more potent)": 0.726}, {"sequence": "TATACTTTTAGAATCTTTCTTC", "sensor-assay potency score (higher = more potent)": 0.988}]}, {"molecular_target": "MMADHC", "test": "pooled miR-30 sensor sort-seq; sequence = guide strand", "details": "shRNA", "values": [{"sequence": "TTTCACTTGATAAAGGTTCTGC", "sensor-assay potency score (higher = more potent)": 0.549}, {"sequence": "TTGTGTTACAGTCAGAATCATT", "sensor-assay potency score (higher = more potent)": -1.32}, {"sequence": "TTCTTCACTCCAAACAGTCATA", "sensor-assay potency score (higher = more potent)": -1.24}, {"sequence": "TTCTTCTGTGAAGCAGTCCCAT", "sensor-assay potency score (higher = more potent)": -0.488}, {"sequence": "TTTCTTGTTCAACAGGTGCATC", "sensor-assay potency score (higher = more potent)": -1.26}, {"sequence": "TAATTTCTTGTTCAACAGGTGC", "sensor-assay potency score (higher = more potent)": -0.82}, {"sequence": "TTCGAGAGCATATATCTGGAGG", "sensor-assay potency score (higher = more potent)": -0.923}, {"sequence": "TGTATTGCACACTCTACTCTGG", "sensor-assay potency score (higher = more potent)": 0.407}, {"sequence": "TTTGCCATTAGCTACTTCTGGA", "sensor-assay potency score (higher = more potent)": -0.35}]}]}
